# Assay outcomes: PubChem, National Center for Advancing Translational Sciences (NCATS)
# A selection: hits, their analogues and other compounds. The true share with any hit is near 19%.
# DT40 TDP1 CPT: qHTS for Inhibitors of human tyrosyl-DNA phosphodiesterase 1 (TDP1): qHTS in cells in presence of CPT | chicken DT40 Tdp1-/-;hTDP1 cells + 20 nM CPT, ATP luminescence, 48 h | Potency, µM (series often up to 46.2 µM), without a hit: at the highest dose activity change, negative = growth inhibition, usual class: inhibitors | actives 12% (n = 420,000) | AID 686979, 2013; also: nearly all actives have a fitted effect of over 55% in size
#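 Cell growth measured by CellTiter-Glo luminescence after a minimum 48 h, 37 C compound exposure with 20 nM CPT in Tdp1-knockout DT40 cells stably expressing hTDP1, seeded 400/well; qHTS titration format.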
# RORg inh: qHTS for inhibitors of ROR gamma transcriptional activity; actives 5.4% (n = 310,000); Potency, µM (series often up to 53.6 µM), for inactives: at the top dose activity change, negative = inhibition, most hits filed as inhibitors; Drosophila S2 Gal4-RORgamma UAS-luciferase reporter, 20 h; also: nearly all actives have a fitted effect of over 60% in size
# Target sequence (P51450 whole entry, looked up, the tested form may be a part): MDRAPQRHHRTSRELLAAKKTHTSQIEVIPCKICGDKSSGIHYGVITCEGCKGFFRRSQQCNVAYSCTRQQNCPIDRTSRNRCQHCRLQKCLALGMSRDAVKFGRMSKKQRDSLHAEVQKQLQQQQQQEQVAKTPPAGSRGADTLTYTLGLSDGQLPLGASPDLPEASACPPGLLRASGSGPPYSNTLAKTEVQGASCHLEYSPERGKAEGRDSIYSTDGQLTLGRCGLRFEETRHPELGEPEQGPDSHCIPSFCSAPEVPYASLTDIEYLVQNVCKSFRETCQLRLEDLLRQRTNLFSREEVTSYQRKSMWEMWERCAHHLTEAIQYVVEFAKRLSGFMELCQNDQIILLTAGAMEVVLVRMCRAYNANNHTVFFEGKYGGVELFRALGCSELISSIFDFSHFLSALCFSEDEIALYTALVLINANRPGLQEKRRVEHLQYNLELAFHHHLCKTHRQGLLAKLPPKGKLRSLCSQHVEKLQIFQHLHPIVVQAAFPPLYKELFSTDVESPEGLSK
#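 Stably transfected Drosophila Schneider cells are the test system, with ROR gamma fused to Gal4 and luciferase under UAS control; luminescence is read after 20 hr of 700 uM copper sulfate induction at ambient temperature.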
# TDP1 block: qHTS Assay for Inhibitors of Tyrosyl-DNA Phosphodiesterase (TDP1); recombinant TDP1, AlphaScreen DNA substrate cleavage; Potency, µM (top dose mostly 130 µM), inactives show at the top dose activity change, negative = inhibition, hits mostly inhibitors; actives 0.28% (n = 350,000); also: nearly all actives have a fitted effect of over 40% in size
#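 Tdp1 1 nM final; 15 min RT w/ cpd; substrate 15 nM, 5 min; beads 10 ug/ml, 10 min; AlphaScreen read. Neg ctrl: no enzyme.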
# TDP1 cell noCPT: qHTS for Inhibitors of human tyrosyl-DNA phosphodiesterase 1 (TDP1): qHTS in cells in absence of CPT | DT40 Tdp1-/- hTDP1 cells, no CPT, ATP luminescence, 48 h | Potency, µM (doses to about 46.2 µM), inactives show top-dose activity change, negative = growth inhibition, hits mostly inhibitors | actives 15% (n = 420,000); also: nearly all actives have a fitted effect of over 55% in size
#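 Readout: luminescence from CellTiter-Glo after 30 min in the dark at RT. Cells: DT40 Tdp1-/- with stable hTDP1, 400/well. Exposure: compounds alone, ≥48 hr, 37 °C.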
# VP16 counter: VP16 counterscreen qHTS for inhibitors of ROR gamma transcriptional activity; Drosophila S2 Gal4-VP16 UAS-luciferase, luminescence, 20 h; Potency, µM (titrated, usually from 53.6 µM), without a hit: at the top dose activity, negative = inhibition, most hits filed as inhibitors; actives 3.5% (n = 310,000);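 also: Gal4-VP16 expression switched on by copper sulfate through the metallothionein promoter; nearly all actives have a fitted effect of over 50% in size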
# An asterisk follows results filed as active; ? = inconclusive; / = no result shown; [ ] = another dose, or the depositor's remark. Calls follow the shape of the dose curve; as a rule, active = well fitted curve in the direction sought with a large enough effect; inconclusive = small, poorly fitted or top-dose-only effect, or another doubt; inactive = no such curve, though single readings can be large; an effect the other way counts as inactive or inconclusive. % is scaled to controls: 0 for no effect and ±100 for the full control effect; potency is read from the fitted curve at half-maximal effect.
SMILES,DT40 TDP1 CPT,RORg inh,TDP1 block,TDP1 cell noCPT,VP16 counter
CN(C)CCCCCCNc1cc(N2CCN(C)CC2)ncn1,-9%,/,/,0%,/
CCC(C)NC(=O)CCn1c(=O)c2cccn2c2ccc(F)cc21 (stereo unspecified),1%,33%,/,-30%,-3%
O=c1c2ccccc2nc(COc2ccccc2)n1/N=C/c1ccco1,?,?,-3%,15µM*,-23%
CC(=O)N1CCc2cc(S(=O)(=O)Nc3cccc(C(F)(F)F)c3)ccc21,18µM*,?,4%,21µM*,5µM*
COc1ccc(Br)c(Cn2c(C)c(C(=O)NCc3ccc4c(c3)OCCO4)sc2=O)c1,?,/,/,-20%,/
CCCc1cc(CNC(=O)C2CCC(=O)N(Cc3ccccc3OC)C2)on1 (stereo unspecified),-2%,1%,3%,1%,7%
O=C(Nc1cccc(F)c1)C1CCCN(S(=O)(=O)c2ccccc2)C1 (stereo unspecified),18µM*,39%,0%,?,4%
CC1C/C(=N\NC(=S)NC(C)C)CC(C)(C)C1 (stereo unspecified),10µM*,1.6µM*,8%,18µM*,4µM*
N/C(=N\OC(=O)c1ccc2c(c1)OCO2)c1cccnc1,-23%,-78%,-1%,-24%,?
FC(F)(F)c1cccc(Sc2cc(C(F)(F)F)nc(-c3ccccn3)n2)c1,18µM*,15%,5%,21µM*,-6%
COCC(=O)N(Cc1ccc(OC)cc1)Cc1nc2ccccc2c(=O)[nH]1,-1%,29%[0.365 µM],8%,-3%,/
CCC(=O)N1CCc2cc(Br)cc(S(=O)(=O)N3CCCC(C(=O)Nc4cccc(F)c4)C3)c21 (stereo unspecified),23µM*,/,0%,18µM*,/
Cc1cc(C)c(Nc2nc3ccccc3n3c(C)nnc23)c(C)c1,15µM*,/,6%,13µM*,/
CCCC(=O)N1c2ccccc2C(=C2SC(C(=O)OC)=C(C(=O)OC)S2)C(=S)C1(C)C,15µM*,-19%,11%,26µM*,-9%
Cc1ccc(COC(=O)c2[nH]c3c(c2C)C(=O)CC(c2ccc(Cl)cc2)C3)cc1 (stereo unspecified),12µM*,/,-8%,9.2µM*,/
Cc1ccccc1Cc1c(C)nc2nc(SCC(=O)NCCc3ccc(Cl)cc3)nn2c1C,16µM*,/,3%,?,/
COc1ccc(CCN(C(=O)C(F)(F)F)C(C(=O)NC2CCCC2)c2cccs2)cc1OC (stereo unspecified),7.3µM*,7%,0%,1.8µM*,7%
Cc1cccc(C)c1NC(=O)c1sc(-n2nc(C)c(Cc3ccc4c(c3)OCO4)c2C)nc1C,-11%,/,1%,-21%,/
O=C(Nc1cc(S(=O)(=O)N2CCCCC2)ccc1N1CCOCC1)c1ccc(F)cc1,?,/,5%,-26%,/
CCOC(=O)c1c(NC(=S)NCCc2ccccc2)sc2c1CC(C(C)C)OC2 (stereo unspecified),?,2.5µM*,6%,?,1.3µM*
O=C(O)COn1c(-c2ccccc2)nc2ccc([N+](=O)[O-])cc21,?,30%,25µM*,?,?
Cn1nc(C(C)(C)C)c([N+](=O)[O-])c1C(=O)Nc1ccc(Br)cc1,?,?,8%,23µM*,-2%
CCCCSCc1cc(C(=O)O)oc1C(C)(C)C,-10%,16%,8%,1%,-4%
CCN1CCN(S(=O)(=O)c2ccc(Cl)c(C(=O)N(C)Cc3cccc(OC)c3)c2)CC1,-21%,/,/,-19%,/
O=C(CCS(=O)(=O)c1ccc(F)cc1)Nc1nc(-c2ccccn2)cs1,8.2µM*,10µM*,-1%,7.3µM*,-22%
SMILES,DT40 TDP1 CPT,RORg inh,TDP1 block,TDP1 cell noCPT,VP16 counter
Cc1cc(NC(=O)C2CCN(S(=O)(=O)c3ccc(Br)s3)CC2)ccc1Br,?,/,-2%,16µM*,/
Cc1cccc(C)c1Cn1c(C)c(C(=O)NCc2ccc([N+](=O)[O-])cc2)sc1=O,?,/,/,23µM*,/
CCN1C(=O)N[C@@H](c2cccc(F)c2)C(C(C)=O)=C1C,-28%,/,16%[12.3 µM],-22%,/
COc1ccc(/C=C/c2nnc(NC(=O)COc3ccc(Cl)cc3)s2)cc1,?,/,2%,?,/
O=C(NC(=S)Nc1ccc(Cl)cn1)C12CC3CC(CC(C3)C1)C2,?,6.3µM*,3%,?,4µM*
CC(C)(C)c1ccc(NC(=O)c2ccccc2)c([N+](=O)[O-])c1,-23%,3%,10%,?,-23%
COC(=O)c1ccccc1NC(=O)NCc1ccc2c(c1)CCN2C(=O)c1ccccc1,23µM*,/,9%,16µM*,/
O=C(Nc1ccc(N2CCOCC2)cc1)c1ccc(S(=O)(=O)NCc2ccco2)cc1,19%,-12%,-5%,0%,4%
COc1ccc(OCc2ccc(-c3nc(C#N)c(NCc4ccc(F)cc4)o3)o2)cc1,?,/,5%,23µM*,/
Cc1ccc(NC(=O)CN(C)S(=O)(=O)c2ccc3c(c2)c(=O)n(C)c(=O)n3C)cc1,6%,4%,2%,21%,1%
CC1CCCCN1C(=O)c1ccc2c(c1)N(Cc1cccc(Cl)c1)C(=O)c1ccccc1S2=O (stereo unspecified),?,/,4%,21µM*,/
Cc1ccc(-c2csc(SCC(=O)c3c(N)n(C4CC4)c(=O)[nH]c3=O)n2)cc1,4%,/,-15%,-12%,/
CCn1cnc2c(Nc3ccc(CC(=O)N=C(N)N)cc3)nc(C#N)nc21,/,/,-3%,/,/
CSc1ccc(CCNC(=O)CCc2c(C)nc3cc(-c4ccccc4)nn3c2C)cc1,-23%,/,1%,-24%,/
Cc1csc(NC(=O)C2CCCN(S(=O)(=O)c3ccc(Br)s3)C2)n1 (stereo unspecified),16µM*,-12%,4%,18µM*,?
CCN(CC)c1ccc(C(=O)NN)cc1,28%,0%,-3%,-3%,-9%[10 µM]
CCOC(=O)CNC(=O)c1cn(CC)c(=O)c2cc(OC)c(OC)cc12,-3%,20%[0.365 µM],-1%,-5%,/
CCN1CCN(C2=C(NS(=O)(=O)c3ccccc3)C(=O)c3ccccc3C2=O)CC1,21µM*,10µM*,5%,16µM*,?
COCCNc1nc(NCc2cccc(OC)c2OC)c2sccc2n1,?,/,/,12µM*,/
CC(CN1CCCC1)OC(=O)c1cccc(F)c1 (stereo unspecified),1%,-1%,7%,10%,-6%
CCCOC(=O)c1c(NC(=O)/C=C/c2cnn(C)c2C)sc(C(=O)OC)c1C,?,28%,5%,?,-2%
